Consider one sequence from publication PMC7862700, “An all-to-all approach to the identification of sequence-specific readers for epigenetic DNA modifications on cytosine”.

Assay in all cases: DAPPL (digital affinity profiling via proximity ligation, sequencing); 10 mM Tris-HCl pH 7.5, 50 mM NaCl, 1 mM DTT, 4% glycerol, room temperature, 30 min; GST-TFs on glutathione beads, 16-mer random dsDNA library, 0.1% formaldehyde crosslink after washing; high values mean tight binding
In one assay the target is T1, FLI1 (Homo sapiens, UniProt Q01543 1-452).
T1 sequence: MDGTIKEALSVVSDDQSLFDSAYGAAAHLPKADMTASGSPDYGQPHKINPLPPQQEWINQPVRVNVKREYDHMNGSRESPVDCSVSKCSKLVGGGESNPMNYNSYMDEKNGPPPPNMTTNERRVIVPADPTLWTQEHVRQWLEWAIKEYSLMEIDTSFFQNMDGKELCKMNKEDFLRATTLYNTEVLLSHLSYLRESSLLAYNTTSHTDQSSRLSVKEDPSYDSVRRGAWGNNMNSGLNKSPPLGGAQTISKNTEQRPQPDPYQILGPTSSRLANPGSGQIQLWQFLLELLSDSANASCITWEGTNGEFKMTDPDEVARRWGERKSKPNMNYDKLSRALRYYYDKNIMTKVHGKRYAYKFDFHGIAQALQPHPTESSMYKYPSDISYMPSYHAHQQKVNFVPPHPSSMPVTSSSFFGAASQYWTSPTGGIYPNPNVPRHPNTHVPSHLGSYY
The note with it: protein: recombinant; tags: N-terminal GST; dsDNA, one strand shown. An outline of the steps:
(§1)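 Sequencing on an Illumina NextSeq500 followed washing, crosslinking with 0.1% formaldehyde, proximity ligation (BsaI/T4 ligase, 1 h, 37 °C) and PCR amplification of pools that had been incubated for 30 min at room temperature with 200 nmole of a random double-stranded 16-mer DNA library in Tris/NaCl/DTT/glycerol buffer. Each pool held DNA-barcoded human transcription factors, expressed in yeast as GST fusions and captured on glutathione beads, plus a tag-only sample. Binding signal is a hexamer's read frequency for a factor divided by its frequency in the tag-only sample.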

The next assay addresses T2, ELK1 (Homo sapiens, UniProt P19419 1-428).
T2 sequence: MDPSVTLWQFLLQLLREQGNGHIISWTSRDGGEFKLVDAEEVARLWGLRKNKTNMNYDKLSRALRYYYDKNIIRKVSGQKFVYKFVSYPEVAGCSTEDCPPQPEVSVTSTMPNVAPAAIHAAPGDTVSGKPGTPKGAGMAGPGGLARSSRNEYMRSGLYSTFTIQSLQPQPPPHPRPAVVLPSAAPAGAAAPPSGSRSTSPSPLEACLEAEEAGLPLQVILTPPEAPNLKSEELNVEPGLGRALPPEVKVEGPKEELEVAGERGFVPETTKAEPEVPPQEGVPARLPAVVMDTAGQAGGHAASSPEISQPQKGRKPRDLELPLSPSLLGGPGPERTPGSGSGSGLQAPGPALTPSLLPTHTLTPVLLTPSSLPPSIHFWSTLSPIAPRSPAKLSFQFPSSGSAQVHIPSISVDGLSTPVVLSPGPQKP
The note with it: protein: recombinant; tags: N-terminal GST; dsDNA, one strand shown. An outline of the steps:
as §1

Another assay deals with T3, GABPA (Homo sapiens, UniProt Q06546 1-454).
T3 sequence: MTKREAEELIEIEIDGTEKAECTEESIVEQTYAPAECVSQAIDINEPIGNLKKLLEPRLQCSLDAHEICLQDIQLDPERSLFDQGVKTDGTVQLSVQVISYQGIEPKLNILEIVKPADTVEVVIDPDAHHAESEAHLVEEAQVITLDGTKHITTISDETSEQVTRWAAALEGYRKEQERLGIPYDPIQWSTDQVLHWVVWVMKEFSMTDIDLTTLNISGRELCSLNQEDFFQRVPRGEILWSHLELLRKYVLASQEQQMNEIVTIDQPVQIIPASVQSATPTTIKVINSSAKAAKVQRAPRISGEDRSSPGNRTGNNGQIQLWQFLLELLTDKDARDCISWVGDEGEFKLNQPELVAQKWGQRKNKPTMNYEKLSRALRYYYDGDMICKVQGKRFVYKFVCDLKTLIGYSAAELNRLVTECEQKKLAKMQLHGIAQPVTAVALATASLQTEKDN
The note with it: protein: recombinant; tags: N-terminal GST; dsDNA, one strand shown. In outline:
as §1

The next assay concerns the target T4, ERG (Homo sapiens, UniProt P11308 1-479).
T4 sequence: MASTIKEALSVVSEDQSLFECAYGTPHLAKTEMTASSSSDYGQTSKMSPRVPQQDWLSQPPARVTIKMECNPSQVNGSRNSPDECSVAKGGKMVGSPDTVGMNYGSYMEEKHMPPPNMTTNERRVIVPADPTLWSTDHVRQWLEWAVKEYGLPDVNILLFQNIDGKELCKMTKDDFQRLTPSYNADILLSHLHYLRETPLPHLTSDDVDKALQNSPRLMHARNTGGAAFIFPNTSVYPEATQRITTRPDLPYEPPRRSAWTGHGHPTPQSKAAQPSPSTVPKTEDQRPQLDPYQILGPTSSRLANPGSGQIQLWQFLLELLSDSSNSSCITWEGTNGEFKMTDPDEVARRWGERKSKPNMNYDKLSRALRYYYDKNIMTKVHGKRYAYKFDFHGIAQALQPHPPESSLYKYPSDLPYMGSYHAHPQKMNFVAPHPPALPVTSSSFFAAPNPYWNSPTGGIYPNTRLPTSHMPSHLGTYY
The note with it: protein: recombinant; tags: N-terminal GST; dsDNA, one strand shown. In outline: as §1

The target of another assay is ELF1 (Homo sapiens, UniProt P32519 1-619). The note with it: protein: recombinant; tags: N-terminal GST; dsDNA, one strand shown. In outline: as §1
A further assay has as its target T5, EHF (Homo sapiens, UniProt Q9NZC4 1-300).
T5 sequence: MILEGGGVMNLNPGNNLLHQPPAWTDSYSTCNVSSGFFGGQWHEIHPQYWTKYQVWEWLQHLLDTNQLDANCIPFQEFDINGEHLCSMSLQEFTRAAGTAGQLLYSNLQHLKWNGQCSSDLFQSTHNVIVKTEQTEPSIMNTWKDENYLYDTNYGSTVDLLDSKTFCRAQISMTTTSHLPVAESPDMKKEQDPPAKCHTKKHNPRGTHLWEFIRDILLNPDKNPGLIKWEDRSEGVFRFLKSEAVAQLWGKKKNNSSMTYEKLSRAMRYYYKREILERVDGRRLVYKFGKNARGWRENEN
The note with it: protein: recombinant; tags: N-terminal GST; dsDNA, one strand shown. In outline:
as §1

A further assay has as its target SPI1 (Homo sapiens, UniProt P17947 1-270). The note with it: protein: recombinant; tags: N-terminal GST; dsDNA, one strand shown. In outline: as §1
For the next assay, the target named is SPIB (Homo sapiens, UniProt Q01892 1-262). The note with it: protein: recombinant; tags: N-terminal GST; dsDNA, one strand shown. In outline: as §1
A further assay has as its target T6, ELK3 (Homo sapiens, UniProt P41970 1-407).
T6 sequence: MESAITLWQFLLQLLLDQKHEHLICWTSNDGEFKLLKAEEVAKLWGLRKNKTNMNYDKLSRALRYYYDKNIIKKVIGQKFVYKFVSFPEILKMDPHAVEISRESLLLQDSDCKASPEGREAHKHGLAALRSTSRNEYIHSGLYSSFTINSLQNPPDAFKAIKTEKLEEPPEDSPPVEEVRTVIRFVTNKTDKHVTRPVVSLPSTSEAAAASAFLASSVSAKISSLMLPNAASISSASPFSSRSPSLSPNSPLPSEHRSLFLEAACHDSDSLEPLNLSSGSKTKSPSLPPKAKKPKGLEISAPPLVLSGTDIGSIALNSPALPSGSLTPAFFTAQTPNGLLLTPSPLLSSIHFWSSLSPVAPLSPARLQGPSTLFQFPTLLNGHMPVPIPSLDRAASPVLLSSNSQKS
The note with it: protein: recombinant; tags: N-terminal GST; dsDNA, one strand shown. In outline: as §1

In a further assay the target is T7, FEV (Homo sapiens, UniProt Q99581 1-238).
T7 sequence: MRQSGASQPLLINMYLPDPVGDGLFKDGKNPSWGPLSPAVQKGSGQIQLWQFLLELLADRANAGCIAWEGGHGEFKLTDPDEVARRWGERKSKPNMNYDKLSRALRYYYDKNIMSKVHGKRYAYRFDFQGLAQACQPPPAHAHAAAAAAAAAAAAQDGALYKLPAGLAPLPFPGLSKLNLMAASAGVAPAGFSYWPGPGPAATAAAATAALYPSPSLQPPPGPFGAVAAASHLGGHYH
The note with it: protein: recombinant; tags: N-terminal GST; dsDNA, one strand shown. An outline of the steps: as §1

A further assay deals with ETV5 (Homo sapiens, UniProt P41161 1-510). The note with it: protein: recombinant; tags: N-terminal GST; dsDNA, one strand shown. An outline of the steps: as §1
The target in another assay is HSF1 (Homo sapiens, UniProt Q00613 1-529). The note with it: protein: recombinant; tags: N-terminal GST; chain copies: 3; dsDNA, one strand shown. In outline: as §1
A further assay has as its target T8, SPIC (Homo sapiens, UniProt Q8N5J4 1-248).
T8 sequence: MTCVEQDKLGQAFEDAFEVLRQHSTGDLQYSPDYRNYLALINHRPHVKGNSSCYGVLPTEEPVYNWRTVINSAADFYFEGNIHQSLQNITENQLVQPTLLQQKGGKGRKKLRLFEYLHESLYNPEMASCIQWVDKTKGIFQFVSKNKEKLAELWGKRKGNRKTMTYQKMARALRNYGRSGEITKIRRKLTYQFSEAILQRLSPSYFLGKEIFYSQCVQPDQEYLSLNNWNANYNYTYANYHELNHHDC
The note with it: protein: recombinant; tags: N-terminal GST; dsDNA, one strand shown. An outline of the steps: as §1

The next assay has as its target ELF4 (Homo sapiens, UniProt Q99607 1-663). The note with it: protein: recombinant; tags: N-terminal GST; dsDNA, one strand shown. In outline: as §1
In a further assay the target is T9, ELK4 (Homo sapiens, UniProt P28324-2 1-405).
T9 sequence: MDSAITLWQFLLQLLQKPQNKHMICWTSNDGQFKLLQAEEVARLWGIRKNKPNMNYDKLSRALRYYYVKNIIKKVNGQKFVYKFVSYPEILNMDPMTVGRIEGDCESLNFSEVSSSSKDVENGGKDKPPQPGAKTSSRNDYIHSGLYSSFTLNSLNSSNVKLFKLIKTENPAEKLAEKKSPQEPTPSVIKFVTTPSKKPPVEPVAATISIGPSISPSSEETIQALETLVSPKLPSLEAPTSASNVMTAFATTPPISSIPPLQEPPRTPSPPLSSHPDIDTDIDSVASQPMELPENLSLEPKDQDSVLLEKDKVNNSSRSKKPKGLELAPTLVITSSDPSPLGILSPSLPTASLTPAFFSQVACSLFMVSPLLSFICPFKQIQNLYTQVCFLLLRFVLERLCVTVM
The note with it: protein: recombinant; tags: N-terminal GST; dsDNA, one strand shown. An outline of the steps: as §1

Another assay concerns the target T10, ETV2 (Homo sapiens, UniProt O00321 1-342).
T10 sequence: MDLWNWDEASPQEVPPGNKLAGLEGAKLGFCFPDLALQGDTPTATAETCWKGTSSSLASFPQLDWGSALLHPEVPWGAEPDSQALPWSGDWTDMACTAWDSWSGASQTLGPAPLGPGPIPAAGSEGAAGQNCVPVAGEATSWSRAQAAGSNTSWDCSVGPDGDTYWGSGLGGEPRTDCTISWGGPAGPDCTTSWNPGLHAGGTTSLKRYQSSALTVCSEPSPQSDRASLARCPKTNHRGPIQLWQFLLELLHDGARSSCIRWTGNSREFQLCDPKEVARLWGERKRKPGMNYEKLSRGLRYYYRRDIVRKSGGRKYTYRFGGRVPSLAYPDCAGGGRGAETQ
The note with it: protein: recombinant; tags: N-terminal GST; dsDNA, one strand shown. In outline:
as §1

Another assay concerns the target T11, ELF3 (Homo sapiens, UniProt P78545 1-371).
T11 sequence: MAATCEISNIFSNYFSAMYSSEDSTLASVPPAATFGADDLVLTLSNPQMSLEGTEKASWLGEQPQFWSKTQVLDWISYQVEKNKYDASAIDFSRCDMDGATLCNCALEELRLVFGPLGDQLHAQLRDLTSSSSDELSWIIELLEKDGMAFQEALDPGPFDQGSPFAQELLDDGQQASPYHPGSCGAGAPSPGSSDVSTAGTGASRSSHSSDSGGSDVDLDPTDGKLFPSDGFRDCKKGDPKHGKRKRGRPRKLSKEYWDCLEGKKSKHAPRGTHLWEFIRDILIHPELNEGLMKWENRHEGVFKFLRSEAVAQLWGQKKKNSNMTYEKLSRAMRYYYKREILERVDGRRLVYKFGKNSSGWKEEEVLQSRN
The note with it: protein: recombinant; tags: N-terminal GST; dsDNA, one strand shown. An outline of the steps:
as §1

Another assay concerns the target ETV1 (Homo sapiens, UniProt P50549 1-477). The note with it: protein: recombinant; tags: N-terminal GST; dsDNA, one strand shown. In outline: as §1

ELF4, sequence (Q99607 whole entry): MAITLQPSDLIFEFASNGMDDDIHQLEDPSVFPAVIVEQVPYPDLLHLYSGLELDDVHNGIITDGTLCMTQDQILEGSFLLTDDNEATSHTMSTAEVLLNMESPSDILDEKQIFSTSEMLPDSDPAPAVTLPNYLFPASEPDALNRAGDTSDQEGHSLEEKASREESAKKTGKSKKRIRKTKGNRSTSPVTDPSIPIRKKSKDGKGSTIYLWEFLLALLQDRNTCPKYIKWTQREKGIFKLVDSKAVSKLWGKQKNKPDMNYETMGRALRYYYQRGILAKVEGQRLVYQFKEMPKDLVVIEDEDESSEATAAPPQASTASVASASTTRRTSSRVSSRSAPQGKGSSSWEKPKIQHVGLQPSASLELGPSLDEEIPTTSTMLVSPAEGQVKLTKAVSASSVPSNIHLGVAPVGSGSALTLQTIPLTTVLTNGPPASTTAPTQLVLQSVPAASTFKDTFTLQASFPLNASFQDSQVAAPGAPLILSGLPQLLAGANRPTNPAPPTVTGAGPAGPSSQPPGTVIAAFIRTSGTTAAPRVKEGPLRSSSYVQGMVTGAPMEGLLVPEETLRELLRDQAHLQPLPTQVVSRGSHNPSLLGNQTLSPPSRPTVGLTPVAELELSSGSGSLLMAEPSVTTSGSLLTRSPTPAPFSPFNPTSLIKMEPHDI
HSF1, sequence (Q00613 whole entry): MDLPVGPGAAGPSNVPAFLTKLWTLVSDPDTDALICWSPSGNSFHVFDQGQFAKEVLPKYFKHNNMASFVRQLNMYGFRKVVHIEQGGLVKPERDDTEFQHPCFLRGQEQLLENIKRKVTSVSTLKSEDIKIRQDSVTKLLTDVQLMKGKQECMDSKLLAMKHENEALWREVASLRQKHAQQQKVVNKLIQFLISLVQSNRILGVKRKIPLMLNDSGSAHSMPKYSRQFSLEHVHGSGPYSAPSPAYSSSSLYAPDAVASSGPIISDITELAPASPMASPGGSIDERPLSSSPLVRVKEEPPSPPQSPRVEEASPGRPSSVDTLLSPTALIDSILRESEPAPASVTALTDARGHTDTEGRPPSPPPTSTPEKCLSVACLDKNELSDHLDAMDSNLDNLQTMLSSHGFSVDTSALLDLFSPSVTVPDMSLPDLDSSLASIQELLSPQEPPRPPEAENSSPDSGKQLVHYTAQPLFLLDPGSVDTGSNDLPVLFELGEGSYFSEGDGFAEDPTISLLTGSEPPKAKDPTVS
ETV5, sequence (P41161 whole entry): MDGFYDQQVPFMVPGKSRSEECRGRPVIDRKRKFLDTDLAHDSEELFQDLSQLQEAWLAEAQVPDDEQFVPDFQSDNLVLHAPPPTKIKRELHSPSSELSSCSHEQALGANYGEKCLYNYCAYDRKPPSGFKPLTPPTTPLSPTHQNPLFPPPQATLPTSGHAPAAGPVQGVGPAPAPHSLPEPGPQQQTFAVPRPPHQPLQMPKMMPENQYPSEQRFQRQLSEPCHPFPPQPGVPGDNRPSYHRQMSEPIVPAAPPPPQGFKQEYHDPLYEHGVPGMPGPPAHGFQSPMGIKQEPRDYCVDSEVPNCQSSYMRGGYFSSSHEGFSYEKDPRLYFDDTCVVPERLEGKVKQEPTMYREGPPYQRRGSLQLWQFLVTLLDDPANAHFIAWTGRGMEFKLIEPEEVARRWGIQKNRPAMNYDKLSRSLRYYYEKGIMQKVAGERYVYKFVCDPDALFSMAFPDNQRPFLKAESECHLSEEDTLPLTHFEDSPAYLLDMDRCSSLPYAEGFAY
ELF1, sequence (P32519 whole entry): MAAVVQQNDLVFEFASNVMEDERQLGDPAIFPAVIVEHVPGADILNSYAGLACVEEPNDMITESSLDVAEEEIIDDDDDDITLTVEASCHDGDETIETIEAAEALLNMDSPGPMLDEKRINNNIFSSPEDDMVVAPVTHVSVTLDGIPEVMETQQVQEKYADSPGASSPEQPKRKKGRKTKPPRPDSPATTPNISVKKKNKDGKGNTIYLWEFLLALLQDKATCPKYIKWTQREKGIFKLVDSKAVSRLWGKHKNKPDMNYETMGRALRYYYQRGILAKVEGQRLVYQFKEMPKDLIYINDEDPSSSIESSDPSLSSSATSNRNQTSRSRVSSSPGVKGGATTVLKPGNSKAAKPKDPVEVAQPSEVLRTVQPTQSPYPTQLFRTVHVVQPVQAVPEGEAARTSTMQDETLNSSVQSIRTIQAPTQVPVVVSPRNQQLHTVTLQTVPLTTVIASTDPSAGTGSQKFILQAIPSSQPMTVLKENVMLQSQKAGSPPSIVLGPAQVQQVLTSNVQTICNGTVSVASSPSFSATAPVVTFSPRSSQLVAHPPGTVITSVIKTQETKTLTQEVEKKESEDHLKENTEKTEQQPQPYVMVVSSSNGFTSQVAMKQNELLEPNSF
SPIB, sequence (Q01892 whole entry): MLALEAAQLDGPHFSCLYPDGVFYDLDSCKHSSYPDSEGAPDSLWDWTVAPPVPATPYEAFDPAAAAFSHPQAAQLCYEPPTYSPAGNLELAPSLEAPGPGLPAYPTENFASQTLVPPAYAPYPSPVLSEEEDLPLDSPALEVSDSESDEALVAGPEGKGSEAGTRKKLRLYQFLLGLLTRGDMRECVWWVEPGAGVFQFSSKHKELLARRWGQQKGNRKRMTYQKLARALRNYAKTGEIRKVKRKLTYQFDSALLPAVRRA
ETV1, sequence (P50549 whole entry): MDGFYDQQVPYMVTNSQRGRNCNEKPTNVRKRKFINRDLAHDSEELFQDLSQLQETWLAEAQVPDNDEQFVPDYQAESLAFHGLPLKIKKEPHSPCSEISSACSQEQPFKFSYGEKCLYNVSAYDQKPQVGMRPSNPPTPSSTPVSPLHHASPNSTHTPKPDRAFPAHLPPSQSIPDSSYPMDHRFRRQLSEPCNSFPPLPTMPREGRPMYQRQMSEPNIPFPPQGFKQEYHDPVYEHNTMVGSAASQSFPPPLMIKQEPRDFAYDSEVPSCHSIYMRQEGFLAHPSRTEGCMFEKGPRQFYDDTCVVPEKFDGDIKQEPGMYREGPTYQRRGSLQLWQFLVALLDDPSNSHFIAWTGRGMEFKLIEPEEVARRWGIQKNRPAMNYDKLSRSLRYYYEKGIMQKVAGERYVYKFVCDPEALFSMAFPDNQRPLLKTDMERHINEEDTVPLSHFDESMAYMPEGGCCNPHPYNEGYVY

As to CACTCC, the binding signal with FLI1 is 1.27 fold enrichment (6-mer frequency, TF over GST control); with ELK1 it was 1.41 fold enrichment (6-mer frequency, TF over GST control); with GABPA, 1.32 fold enrichment (6-mer frequency, TF over GST control); with ERG, 1.29 fold enrichment (6-mer frequency, TF over GST control); in the assay with ELF1 it was 1.34 fold enrichment (6-mer frequency, TF over GST control); with EHF, 1.17 fold enrichment (6-mer frequency, TF over GST control). Also, the binding signal with SPI1 is 1.23 fold enrichment (6-mer frequency, TF over GST control); in the assay with SPIB, 1.33 fold enrichment (6-mer frequency, TF over GST control); with ELK3, 1.27 fold enrichment (6-mer frequency, TF over GST control); with FEV, 1.28 fold enrichment (6-mer frequency, TF over GST control); with ETV5, 1.27 fold enrichment (6-mer frequency, TF over GST control); in the assay with HSF1, 1.05 fold enrichment (6-mer frequency, TF over GST control). Moreover, the binding signal in the assay with SPIC is 1.28 fold enrichment (6-mer frequency, TF over GST control); in the assay with ELF4, 1.34 fold enrichment (6-mer frequency, TF over GST control); in the assay with ELK4 it was 1.35 fold enrichment (6-mer frequency, TF over GST control); in the assay with ETV2, 1.17 fold enrichment (6-mer frequency, TF over GST control); in the assay with ELF3 it was 1.23 fold enrichment (6-mer frequency, TF over GST control); with ETV1, 1.27 fold enrichment (6-mer frequency, TF over GST control).
